Test results taken from PubChem BioAssay (Tox21).
Records with an inconclusive call do not appear. Where a call stands in place of a potency, no number is given. Calls of active or inactive are those of the source. Unless noted, calls come from the whole dose curve; as a rule, active = well fitted curve in the direction sought with a large enough effect in the repeat runs; inconclusive = weak or mixed curves; inactive = no such curve, though single readings can be large; an effect the other way counts as inactive or inconclusive.

Legend:
[1] = target: Peroxisome proliferator-activated receptor gamma (Homo sapiens) (UniProt P37231); experiment: qHTS assay to identify small molecule agonists of the peroxisome proliferator-activated receptor gamma (PPARg) signaling pathway (AID 743094; active = well fitted activation curve with a large enough effect in the signal ratio in the repeat runs, not every such curve was filed as active; the % refers to the signal ratio)
Outline: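 Cell-based bla reporter, HEK293H background, PPARg-driven UAS. Pre-incubation 5 h, 37C, 5% CO2. Compound 17 h, 37C. Substrate 1 h RT; fluorescence.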

[2] = qHTS assay to identify small molecule antagonists of the peroxisome proliferator-activated receptor gamma (PPARg) signaling pathway - cell viability counter screen (AID 743194); note: nearly all actives have a fitted effect of over 55% in size
Outline: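 Cytotoxicity counter screen in PPARg-bla HEK293H cells, same wells as reporter assay. Compounds plus 50 nM rosiglitazone (final) for 17 h at 37 C, then viability read by CellTiter-Glo luminescence.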

[3] = qHTS assay for small molecule agonists of the antioxidant response element (ARE) signaling pathway (AID 743202; active = well fitted activation curve with a large enough effect in the signal ratio in the repeat runs, not every such curve was filed as active; the % refers to the signal ratio; note: potency is the fitted concentration of half-maximal effect)
Outline: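 HepG2 ARE-bla cells; 16 h treatment at 37 C; FRET-based beta-lactamase fluorescence read after 2 h substrate incubation at room temperature.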

[4] = qHTS assay for small molecule activators of the heat shock response signaling pathway - cell viability counter screen (AID 743209); note: nearly all actives have a fitted effect of over 50% in size
Outline: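 Same-well multiplex: after 2.5 h room-temperature incubation with LiveBLAzer B/G substrate and fluorescence reading, CellTiter-Glo reagent was added to HSE-bla HeLa cells that had received compound for 5 h at 37 C; luminescence read after 30 min.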

[5] = qHTS assay for small molecule activators of the heat shock response signaling pathway (AID 743210; active = well fitted activation curve with a large enough effect in the signal ratio in the repeat runs, with a control signal flat, not every such curve was filed as active; the % refers to the signal ratio;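 note: HeLa cells with beta-lactamase reporter driven by heat shock elements; series mostly up to about 63 µM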)
Outline: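 Following overnight attachment, HSE-bla HeLa cells received test compounds for 5 h at 37 C; beta-lactamase activity was then detected via FRET substrate fluorescence.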

[6] = qHTS assay to identify small molecule agonists of the peroxisome proliferator-activated receptor delta (PPARd) signaling pathway - cell viability counter screen (AID 743211); note: nearly all actives have a fitted effect of over 55% in size; note: potency is the fitted concentration of half-maximal effect
Outline: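 Multiplexed format: after the 2 h room-temperature LiveBLAzer B/G FRET step, CellTiter-Glo was added to the same wells. Luminescence after 30 min gave cell viability; compound exposure was 17 h at 37C.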

[7] = target: Peroxisome proliferator-activated receptor delta (Homo sapiens) (UniProt Q03181); experiment: qHTS assay to identify small molecule agonists of the peroxisome proliferator-activated receptor delta (PPARd) signaling pathway (AID 743212; calls by dose curve)
Outline: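 Tox21 library screened in GeneBLAzer PPARd UAS-bla HEK293H cells. After compound treatment at 37 C, a FRET-based beta-lactamase substrate was applied for 2 h and fluorescence recorded.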

[8] = qHTS assay to identify small molecule agonists of the farnesoid-X-receptor (FXR) signaling pathway - cell viability counter screen (AID 743218); note: nearly all actives have a fitted effect of over 45% in size; note: potency is the fitted concentration of half-maximal effect
Outline: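 Readout: CellTiter-Glo luminescence, 30 min RT, multiplexed after the FXR-bla FRET reading. HEK 293T FXR-UAS-bla cells received compound 5 h post-plating and were incubated 16 h at 37 C.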

[9] = qHTS assay to identify small molecule antagonists of the farnesoid-X-receptor (FXR) signaling pathway - cell viability counter screen (AID 743221; active = well fitted cell-killing curve with a large enough effect in the repeat runs, not every such curve was filed as active; note: nearly all actives have a fitted effect of over 50% in size; note: potency is the fitted concentration of half-maximal effect)
Outline: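 CellTiter-Glo, 30 min RT, luminescence; same wells as the LiveBLAzer FRET read. Cells: FXR-UAS-bla HEK 293T. Treatment: compound with chenodeoxycholic acid 50 uM final, 16 h at 37 C.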

[10] = target: Vitamin D3 receptor (Homo sapiens) (UniProt P11473); experiment: qHTS assay to identify small molecule agonists of the vitamin D receptor (VDR) signaling pathway (AID 743222; calls by dose curve)
Outline: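 Following 4 h attachment at 37C, VDR-bla cells (2,000 per well) received DMSO-dissolved compounds or controls. After 16 h incubation, LiveBLAzer B/G FRET substrate was added and fluorescence read 2 h later at room temperature.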

[11] = qHTS assay to identify small molecule agonists of the vitamin D receptor (VDR) signaling pathway - cell viability counter screen (AID 743224); note: nearly all actives have a fitted effect of over 50% in size; note: potency is the fitted concentration of half-maximal effect
Outline: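 In parallel with the bla FRET readout, cytotoxicity toward VDR-bla cells after 16 h compound exposure was assessed by CellTiter-Glo, with luminescence recorded after a 30 min room-temperature incubation.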

[12] = qHTS assay to identify small molecule antagonists of the peroxisome proliferator-activated receptor delta (PPARd) signaling pathway - cell viability counter screen (AID 743213); note: nearly all actives have a fitted effect of over 50% in size; note: potency is the fitted concentration of half-maximal effect
Outline: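 Cytotoxicity counter screen: CellTiter-Glo luminescence read 30 min after addition, in the same wells as the reporter assay. There, PPARd UAS-bla HEK293H cells (3000/well) were treated 17 h at 37 C with compound and 300 nM L165041.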

[13] = target: Peroxisome proliferator-activated receptor delta (Homo sapiens) (UniProt Q03181); experiment: qHTS assay to identify small molecule antagonists of the peroxisome proliferator-activated receptor delta (PPARd) signaling pathway (AID 743215; active = well fitted inhibition curve with a large enough effect in the signal ratio in the repeat runs, not every such curve was filed as active; the % refers to the signal ratio;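 note: cells stimulated with agonist L165041 at 300 nM final during compound exposure; series mostly up to about 62 µM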)
Outline: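 Fluorescence from cleaved LiveBLAzer B/G FRET substrate (2 h, room temperature) reports PPARd-driven beta-lactamase in HEK293H UAS-bla cells. Cells had been treated 17 h at 37 C with compound plus 300 nM final L165041.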

[14] = target: Vitamin D3 receptor (Homo sapiens) (UniProt P11473); experiment: qHTS assay to identify small molecule antagonists of the vitamin D receptor (VDR) signaling pathway (AID 743223; active = well fitted inhibition curve with a large enough effect in the signal ratio in the repeat runs, not every such curve was filed as active; the % refers to the signal ratio)
Outline: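 After VDR-bla cells are plated and left 4 h at 37C, DMSO-dissolved compounds and 3 nM (final) calcitriol agonist are added. Incubation continues 16 h at 37C; FRET beta-lactamase substrate then develops 2 h at room temperature.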

[15] = qHTS assay to identify small molecule that activate the aryl hydrocarbon receptor (AhR) signaling pathway - cell viability counter screen (AID 743086); note: nearly all actives have a fitted effect of over 45% in size; note: potency is the fitted concentration of half-maximal effect
Outline: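 HepG2-AhR-luc (HG2L7.5c1) cells, 4000/well, treated 24 h at 37 C with compound; viability measured as CellTiter-Fluor fluorescence after 30 min in the same wells as the luciferase read.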

[16] = qHTS assay for small molecule agonists of the antioxidant response element (ARE) signaling pathway - cell viability counter screen (AID 743203; calls by dose curve; note: nearly all actives have a fitted effect of over 55% in size; note: potency is the fitted concentration of half-maximal effect)
Outline: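 Measured in the same wells as the beta-lactamase ARE reporter, this read-out is CellTiter-Glo luminescence from HepG2 ARE-bla cells given compounds for 16 hrs.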

[17] = target: Bile acid receptor (Homo sapiens) (UniProt Q96RI1); experiment: qHTS assay to identify small molecule agonists of the farnesoid-X-receptor (FXR) signaling pathway (AID 743220; active = well fitted activation curve with a large enough effect in the signal ratio in the repeat runs, not every such curve was filed as active; the % refers to the signal ratio; note: potency is the fitted concentration of half-maximal effect)
Outline: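 FXR-UAS-bla HEK 293T cells carrying a UAS-driven beta-lactamase reporter were plated for 5 h at 37C/5% CO2, then exposed to DMSO-dissolved Tox21 10K compounds for 16 h at 37C. A LiveBLAzer B/G FRET substrate was loaded for 2 h at room temperature before fluorescence reading.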

[18] = target: Bile acid receptor (Homo sapiens) (UniProt Q96RI1); experiment: qHTS assay to identify small molecule antagonists of the farnesoid-X-receptor (FXR) signaling pathway (AID 743217; active = well fitted inhibition curve with a large enough effect in the signal ratio in the repeat runs, not every such curve was filed as active; the % refers to the signal ratio; note: potency is the fitted concentration of half-maximal effect)
Outline: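 FRET fluorescence after 2 h room-temperature LiveBLAzer loading gives the readout. Prior step: FXR-bla HEK 293T cells, seeded and incubated 5 h, received test compounds plus 50 uM final CDCA for 16 h at 37 °C.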

[19] = target: Peroxisome proliferator-activated receptor gamma (Homo sapiens) (UniProt P37231); experiment: qHTS assay to identify small molecule antagonists of the peroxisome proliferator-activated receptor gamma (PPARg) signaling pathway (AID 743191; calls by dose curve; note: potency is the fitted concentration of half-maximal effect; nearly all actives have a fitted effect of over 30% in size)
Outline: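 GeneBLAzer PPARg UAS-bla HEK293H cells, 5 h post-plating, exposed to compounds 17 h at 37C. LiveBLAzer B/G FRET substrate added for 1 h at room temperature; beta-lactamase reporter read by fluorescence intensity.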

Bile acid receptor (Homo sapiens), sequence (Q96RI1 whole entry, looked up): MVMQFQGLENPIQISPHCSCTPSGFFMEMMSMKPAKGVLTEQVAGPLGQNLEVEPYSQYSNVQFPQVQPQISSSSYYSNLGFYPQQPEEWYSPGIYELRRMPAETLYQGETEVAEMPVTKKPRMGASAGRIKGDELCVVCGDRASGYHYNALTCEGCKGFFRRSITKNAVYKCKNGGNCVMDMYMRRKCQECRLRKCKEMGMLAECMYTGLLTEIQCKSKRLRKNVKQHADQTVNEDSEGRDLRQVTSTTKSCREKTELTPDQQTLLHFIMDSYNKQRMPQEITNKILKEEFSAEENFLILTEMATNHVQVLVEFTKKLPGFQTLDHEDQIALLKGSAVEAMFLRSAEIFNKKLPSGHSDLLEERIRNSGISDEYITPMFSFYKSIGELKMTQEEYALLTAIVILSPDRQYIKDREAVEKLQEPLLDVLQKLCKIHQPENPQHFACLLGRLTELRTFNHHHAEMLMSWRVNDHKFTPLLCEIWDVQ
Vitamin D3 receptor (Homo sapiens), sequence (P11473 whole entry, looked up): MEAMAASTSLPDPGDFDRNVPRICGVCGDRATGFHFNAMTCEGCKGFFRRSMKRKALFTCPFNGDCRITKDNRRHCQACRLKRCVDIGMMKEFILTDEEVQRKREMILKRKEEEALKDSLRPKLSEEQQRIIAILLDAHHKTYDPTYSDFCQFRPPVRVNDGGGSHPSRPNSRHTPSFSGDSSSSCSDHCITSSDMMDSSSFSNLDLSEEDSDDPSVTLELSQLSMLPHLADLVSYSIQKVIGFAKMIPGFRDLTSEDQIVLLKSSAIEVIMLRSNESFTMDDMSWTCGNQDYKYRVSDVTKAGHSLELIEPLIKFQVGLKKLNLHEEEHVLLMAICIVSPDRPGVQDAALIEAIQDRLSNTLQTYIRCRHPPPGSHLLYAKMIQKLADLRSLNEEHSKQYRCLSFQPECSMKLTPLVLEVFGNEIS
Peroxisome proliferator-activated receptor gamma (Homo sapiens), sequence (P37231 whole entry, looked up): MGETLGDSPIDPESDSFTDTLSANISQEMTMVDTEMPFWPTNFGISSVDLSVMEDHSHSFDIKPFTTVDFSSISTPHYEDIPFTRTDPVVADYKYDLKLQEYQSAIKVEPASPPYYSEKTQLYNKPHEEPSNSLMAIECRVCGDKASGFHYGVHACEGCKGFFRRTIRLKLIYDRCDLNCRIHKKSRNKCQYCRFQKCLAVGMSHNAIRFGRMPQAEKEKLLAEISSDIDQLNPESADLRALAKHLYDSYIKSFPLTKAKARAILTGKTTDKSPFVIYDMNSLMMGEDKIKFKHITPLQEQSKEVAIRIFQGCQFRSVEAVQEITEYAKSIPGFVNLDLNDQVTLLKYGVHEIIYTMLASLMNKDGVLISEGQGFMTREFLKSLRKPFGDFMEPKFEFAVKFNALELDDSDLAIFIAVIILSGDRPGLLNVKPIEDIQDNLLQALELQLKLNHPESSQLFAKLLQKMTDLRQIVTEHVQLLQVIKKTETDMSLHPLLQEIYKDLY
Peroxisome proliferator-activated receptor delta (Homo sapiens), sequence (Q03181 whole entry, looked up): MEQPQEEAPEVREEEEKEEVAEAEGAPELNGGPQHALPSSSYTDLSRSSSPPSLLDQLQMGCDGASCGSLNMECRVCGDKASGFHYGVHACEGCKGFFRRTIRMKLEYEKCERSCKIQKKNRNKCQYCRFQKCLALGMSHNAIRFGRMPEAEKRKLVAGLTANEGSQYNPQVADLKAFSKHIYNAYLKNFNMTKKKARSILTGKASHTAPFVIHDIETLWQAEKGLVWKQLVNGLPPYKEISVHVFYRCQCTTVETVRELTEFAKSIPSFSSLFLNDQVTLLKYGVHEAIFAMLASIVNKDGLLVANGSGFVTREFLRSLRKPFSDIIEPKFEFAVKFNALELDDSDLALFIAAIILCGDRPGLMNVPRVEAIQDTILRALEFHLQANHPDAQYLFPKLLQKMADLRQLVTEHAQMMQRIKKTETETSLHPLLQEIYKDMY

Row | SMILES | Potency [1] | Potency [2] | Potency [3] | Potency [4] | Potency [5] | Potency [6] | Potency [7] | Potency [8] | Potency [9] | outcome [10] | Potency [11] | Potency [12] | Potency [13] | outcome [14] | Potency [15] | Potency [16] | Potency [17] | Potency [18] | Potency [19]
1 | O=C1OCCN1/N=C/c1ccc([N+](=O)[O-])o1 | inactive | inactive | 15 µM (active) | inactive | inactive | inactive | inactive | inactive | inactive | inactive | inactive | – | – | – | – | – | – | – | –
2 | O=C(O)c1ccccc1NCCc1ccccc1 | – | inactive | – | inactive | inactive | inactive | inactive | – | inactive | – | inactive | inactive | inactive | inactive | – | – | – | – | –
3 | CO[C@@]12[C@H](COC(N)=O)C3=C(C(=O)C(C)=C(N)C3=O)N1C[C@@H]1N[C@@H]12 | – | – | – | – | – | inactive | inactive | inactive | inactive | – | – | inactive | – | – | 29.8 µM (active) | 16.8 µM (active) | inactive | – | –
4 | O=C(C(=O)c1ccccc1)c1ccccc1 | – | inactive | – | inactive | inactive | inactive | – | – | inactive | inactive | inactive | inactive | – | – | inactive | – | – | – | –
5 | O=C(CCCN1CCN(c2ccc(F)cc2)CC1)NC1c2ccccc2CSc2ccccc21 (stereo unspecified) | – | – | – | inactive | inactive | 9.44 µM (active) | inactive | 10.6 µM (active) | 26.6 µM (active) | – | 13.3 µM (active) | 8.41 µM (active) | – | – | – | – | inactive | – | –
6 | C=CC(C)(C)CC(=O)OC | – | inactive | inactive | inactive | – | inactive | inactive | inactive | inactive | inactive | inactive | inactive | – | inactive | – | – | inactive | inactive | –
7 | COCCOC(=O)C1=C(C)NC(C)=C(C(=O)OC/C=C/c2ccccc2)C1c1cccc([N+](=O)[O-])c1 (stereo unspecified) | – | inactive | – | inactive | inactive | – | – | inactive | inactive | – | inactive | inactive | – | inactive | – | – | 9.44 µM (active) | – | 18.8 µM (active)
8 | CCCCCCCCCCCCCCCCBr | inactive | – | inactive | inactive | inactive | inactive | inactive | inactive | inactive | inactive | inactive | inactive | inactive | inactive | – | inactive | – | – | –
9 | CC(C)CCCCCOC(=O)CCCCC(=O)OCCCCCC(C)C | inactive | inactive | – | inactive | inactive | – | inactive | inactive | inactive | inactive | inactive | inactive | inactive | inactive | – | – | – | – | –
10 | Cc1ccc(Nc2nccc(N(C)c3ccc4c(C)n(C)nc4c3)n2)cc1S(N)(=O)=O | – | – | – | inactive | inactive | inactive | – | inactive | inactive | inactive | inactive | – | – | inactive | 23.7 µM (active) | inactive | – | – | –
11 | O=C(O)c1c(O)c(-c2ccccc2)nc2ccccc12 | – | inactive | inactive | inactive | inactive | inactive | inactive | – | inactive | inactive | inactive | inactive | – | inactive | – | inactive | inactive | 16.8 µM (active) | –
12 | O=C(Nc1ccccc1)Nc1ccccc1 | inactive | inactive | inactive | inactive | inactive | inactive | inactive | – | – | – | inactive | inactive | – | – | – | inactive | – | – | –
13 | O=C(OCCOCCO)c1ccccc1Nc1cccc(C(F)(F)F)c1 | inactive | inactive | – | inactive | inactive | inactive | inactive | – | inactive | inactive | inactive | inactive | – | inactive | – | – | – | – | –
